Data as given in the supplement of paper PMC6555819.

Experiments:
Experiment in all cases: PBM binding z-score (relative to random genomic background probes); higher = stronger binding; sequences stand for … in GC…GCGATTGACAGCGTAGAATGAAGG
[1] = tested on: PPARg:RXRa DBDmut IVT, anti-RXR (DBD mutation: RXRa K156A/R161A, NR concentration 270 nM, RXRa partner concentration 90 nM)
Procedure, shortened: (§1)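 Custom Agilent 4×180K protein-binding microarrays carried double-stranded probes. Their 34-nt variable regions held direct-repeat seeds, single-nucleotide variants, half-site ablations and random human genomic background sequences. Arrays were incubated 1 h with ligand-free nuclear receptor dimers in PBS pH 7.4, 2% milk, 0.02% Triton X-100, 1 mM DTT, 0.2 mg/mL BSA and 0.4 mg/ml salmon testes DNA. Antibodies against each partner (one per run) detected binding, and scanned fluorescence was regression-normalized. Binding z-scores use random background probes as reference.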

[2] = tested on: PPARg:RXRa IVT, anti-PPARg (NR concentration 270 nM, RXRa partner concentration 90 nM)
Procedure, shortened: as §1

[3] = tested on: PPARg DBDmut:RXRa IVT, anti-PPARg (DBD mutation: PPARg1 K132A/R137A, NR concentration 270 nM, RXRa partner concentration 90 nM)
Procedure, shortened: as §1

[4] = tested on: PPARg DBDmut IVT, anti-PPARg (DBD mutation: PPARg1 K132A/R137A, NR concentration 270 nM)
Procedure, shortened: as §1

[5] = tested on: PPARg homodimer (NR concentration 180 nM)
Procedure, shortened: as §1

[6] = tested on: PXR:RXRa (NR concentration 270 nM, RXRa partner concentration 90 nM)
Procedure, shortened: as §1

[7] = tested on: PXR homodimer (NR concentration 270 nM)
Procedure, shortened: as §1

[8] = tested on: RARa:RXR (NR concentration 270 nM, RXRa partner concentration 90 nM)
Procedure, shortened: as §1

[9] = tested on: RARa homodimer (NR concentration 270 nM)
Procedure, shortened: as §1

[10] = tested on: RARb:RXRa (NR concentration 270 nM, RXRa partner concentration 90 nM)
Procedure, shortened: as §1

| Sequence | PBM binding z-score [1] | PBM binding z-score [2] | PBM binding z-score [3] | PBM binding z-score [4] | PBM binding z-score [5] | PBM binding z-score [6] | PBM binding z-score [7] | PBM binding z-score [8] | PBM binding z-score [9] | PBM binding z-score [10] |
| --- | --- | --- | --- | --- | --- | --- | --- | --- | --- | --- |
| TCTATTAGTTGCAGGGCAACCGACGAGTCCGTTT | 2.17 | 1.01 | 0.15 | 1.26 | 0.494 | 0.353 | 0.498 | 0.391 | 0.736 | 0.851 |
| TTACCAAGGTGAAGGTCGCTGATCCCTCTGTAGA | 1.76 | 3.41 | -0.525 | -0.735 | 0.05 | 0.966 | -0.523 | 1.56 | -0.643 | 2.5 |
| CGAACTAGGTCATCGACAGGACAGTGAATAGTAA | 8.14 | 8.42 | 4.29 | 4.27 | 2.79 | 1.76 | 0.984 | 2.53 | 2.3 | 3.88 |
| TGTCAAAGTTCAAAGTTAACGTAAGTATCCACAC | 0.374 | 4.24 | 1.16 | 1.99 | 2.65 | 5.04 | 4.24 | 4.46 | 1.12 | 5.12 |
| TAGCCTAGGTCATGGGCCAGAATACCACGCGAAC | 1.38 | 3.09 | -0.303 | -0.638 | 0.86 | 1.54 | -0.601 | 2.51 | 0.121 | 3.73 |
| TTACCAAGGTGAAACGTCGTTGATGCACGCCTTG | 3.12 | 2.95 | 0.206 | 0.358 | 0.178 | -0.0159 | -0.972 | 0.592 | -0.282 | 1.62 |
| TCGAGTAGGTTAGTCGGCGCATTCAGCCAACATA | 1.73 | 0.854 | -1.61 | -1.56 | -0.687 | -0.463 | -0.787 | -0.68 | -0.479 | -0.141 |
| TCATATAGGTAAATGCTAGGTGACAGTCCGATCT | 4.18 | 3.05 | 1.51 | 0.754 | 0.369 | 0.559 | 0.133 | 0.861 | 0.862 | 0.403 |
| GCTTACGGGTCAAAGGTTATATCATGAATAGAAT | 4.73 | 5.93 | 2.65 | 2.07 | 4.59 | 6.41 | 0.529 | 8.44 | 1.02 | 4.55 |
| ATCGAAAGGTCGAATGTGAGTATACCCACCCGAA | 0.065 | 1.47 | 1.15 | 0.649 | 1.56 | 2.5 | 0.558 | 2.9 | 0.346 | 3.72 |
| GTACGAAGGTGAATAGGTCGTTGATGAGTAGGCG | 1.5 | 2.19 | -0.159 | -0.129 | 0.859 | 0.754 | -0.215 | 1.75 | 0.356 | 2.01 |
| CGTCCAAGGTCAAGGTTAGTGAAAGAGACTCGAA | 3.18 | 3.79 | 0.923 | 0.146 | 2.5 | 3.81 | 0.691 | 4.34 | 0.992 | 5.07 |
| CCTTACGGGTCAAGTTTATAGCACGGGTGGTACG | 2.03 | 3.32 | 1.11 | -0.333 | 4.02 | 3.89 | 0.698 | 4.34 | 1.46 | 4.19 |
| TCTGGGAGGACACGAAGGTCAGAGCTTTCCAGAG | 1.04 | 0.947 | -0.643 | -0.716 | 1.05 | 1.99 | 0.818 | 2.19 | 0.238 | 3.28 |
| CGAACTAGGTCATTGTCAGGACAGTGAATAGTAA | 8.22 | 8.47 | 5.17 | 6.24 | 3.98 | 1.84 | 0.47 | 2.49 | 0.423 | 3.48 |
| AGAACGAGGGCAAGGAGTTGATAGCACGGGTGGC | 2.54 | 2.09 | 1.19 | -0.462 | 0.0784 | 0.742 | 1.54 | 0.14 | -0.0474 | 2.15 |
| GCATATAGGTAATACAAGGTGAAAGTGCGATTGT | 3.95 | 3.56 | 1.03 | 1.01 | 0.954 | 0.734 | 0.452 | 1.35 | 0.831 | 0.52 |
| GGAACGAGGGCAATGTTGATAGCATCTGTCGACG | 3.67 | 2.77 | 0.286 | -0.167 | 0.467 | 0.63 | 0.108 | 0.572 | -0.191 | 2.13 |
| CAAACTAGGGCACAGAGGTCAAAGTCCGTGCGTA | 7.7 | 7.94 | 4.77 | 2.72 | 4.24 | 6.12 | 8.42 | 6.5 | 1.61 | 4.41 |
